# The whole screen tested about 360,000 compounds, of which about 3,900 (1.1%) were called active.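 Rule for the calls: active = mean replicate inhibition score of at least 50 and every replicate individually at or above 50; inconclusive = only one of the two criteria met; inactive = mean below 50 and not all replicates reaching 50.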 This excerpt belongs to a sample that is enriched for actives.
# Assay: inhibitors of HIV-1 Env-driven cell-cell fusion, primary screen, HeLa-JRFL effector, CEM21 target cells, luciferase (AID 651610);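 note: 0% = plate neutral controls and 100% = maraviroc near 300 nM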
# Details: stronger effect = higher value; at 16.7 µM unless noted
row,SMILES,inhibition
1,CCOC(=O)c1c(C)[nH]c(C)c1S(=O)(=O)NCCCc1ccco1,-4.62% [at 12.3 µM] (inactive)
2,CN(C)CCN(C(=O)C1=COCCO1)c1nc2ccc(Cl)cc2s1,-71.9% [at 12.3 µM] (inactive)
3,CC1CCN(C(=O)c2ncn3c2C(=O)N[C@@H](C)C3)CC1,131% [at 12.3 µM] (active)
4,CC(C)C[C@@H](COCc1ccc(Cl)cc1)N1CCN(C(=O)c2ccc(Cl)cc2Cl)CCC1=O,-24.6% [at 12.3 µM] (inactive)
5,O=C(O)c1cc([N+](=O)[O-])c(Nc2cccc3ccccc23)c([N+](=O)[O-])c1,1.53% [at 12.3 µM] (inactive)
6,CO[C@@H]1CC[C@@H]2CCOc3ccc(C#N)cc3C(=O)N(C)[C@H](C)C(=O)N(C)C[C@@H]1O2,14.7% (inactive)
7,COc1ccc(-c2nn(C)c(=O)c3ccccc23)cc1CNC(=O)C1CCCCC1,23.3% [at 12.3 µM] (inactive)
8,COc1ccc(-c2cnc3c(c2)C(=O)N([C@H](C)CO)C[C@H](C)[C@H](CN(C)S(=O)(=O)c2ccccc2)O3)cc1,11.4% (inactive)
9,COc1cccc(/C=N/Nc2ncc(C(F)(F)F)cc2Cl)c1O,74.7% [at 12.3 µM] (active)
10,C[C@@H]1NC(=O)[C@@]2(C)[C@@H](c3ccccc3)[C@H]3COc4ccccc4[C@@H]3N2C1=O,1% [at 12.3 µM] (inactive)
11,CCOC(=O)C1=C(CCc2ccccc2)NC(=O)NC1c1ccc2ccccc2c1 (stereo not drawn),6.29% [at 12.3 µM] (inactive)
12,CC1(C(=O)NCc2ccc3c(c2)OCO3)CCN1C(=O)Cc1cccc2ccccc12 (stereo not drawn),-2.06% [at 12.3 µM] (inactive)
13,CN1CCN(C(=O)C[C@H]2C[C@@H]3c4cc(NC(=O)Nc5ccc(C(F)(F)F)cc5)ccc4O[C@@H]3[C@H](CO)O2)CC1,7.48% (inactive)
14,N#Cc1ccccc1-n1c(N)c(C(=O)N2CCCC2)sc1=S,59.1% [at 12.3 µM] (active)
15,CCOc1cc(/C=C(/C#N)c2ccc(Cl)cc2)cc(Cl)c1OCC(=O)O,58% [at 12.3 µM] (active)
16,COCC(=O)N1C[C@@H](C)[C@H](OC)CN(C)C(=O)c2ccc(NC(=O)c3ccc(F)cc3)cc2OC[C@H]1C,19.1% (inactive)
17,CC(=O)Nc1ccc(NS(=O)(=O)c2ccc3c(c2)NC(=O)CC(=O)N3)cc1,-3.1% [at 12.3 µM] (inactive)
18,Cc1ccc(S(=O)(=O)Nc2ccc3c(c2)C(=O)N([C@H](C)CO)C[C@H](C)[C@H](CN(C)S(=O)(=O)c2ccc(F)cc2)OCCCC[C@@H](C)O3)cc1,-11.1% (inactive)
19,C[C@@H]1CN([C@@H](C)CO)C(=O)c2cc(C#CCc3ccccc3)cnc2O[C@@H]1CN(C)C(=O)C1CCOCC1,6.96% (inactive)
20,CCOc1ccc(N2C(=O)CC(N(CCc3ccc(OC)c(OC)c3)C(=S)Nc3ccccc3)C2=O)cc1 (stereo not drawn),58.4% [at 12.3 µM] (active)
21,CC1=C(C(=O)N(C(C)C)C(C)C)CC(CC(=O)NCC2CCCCC2)C(=O)N1Cc1ccccc1 (stereo not drawn),61.4% [at 12.3 µM] (active)

row,SMILES,inhibition
1,C/C=C/c1ccccc1[C@H]1[C@@H](C#N)N(C(=O)Cc2ccccn2)[C@@H]1CO,-20.6% (inactive)
2,COc1ccc(CNc2ncnc3ccccc23)cc1,77% [at 12.3 µM] (active)
3,C[C@@H]1CN([C@@H](C)CO)S(=O)(=O)c2ccc(C#CC3CCCC3)cc2O[C@H]1CN(C)S(C)(=O)=O,6.95% (inactive)
4,O=C(CSc1ncnc2scc(-c3ccccc3)c12)NCc1ccc2c(c1)OCO2,22.4% [at 12.3 µM] (inactive)
5,COc1ccc(CN(C)C[C@H]2Oc3c(NC(=O)C4CCCCC4)cccc3C(=O)N([C@@H](C)CO)C[C@@H]2C)cc1,7.57% (inactive)
6,CC(=O)Nc1ccc(S(=O)(=O)N2CCN(C3CCCCCCC3)CC2)cc1,-36.4% [at 12.3 µM] (inactive)
7,CCc1ccc(OCC(=O)NCC(c2ccc(Cl)cc2)N2CCCCC2)cc1 (stereo not drawn),73.9% [at 12.3 µM] (active)
8,COc1ccc(C(CNC(=O)COc2ccc([N+](=O)[O-])cc2)N2CCCCC2)cc1 (stereo not drawn),1.73% [at 12.3 µM] (inactive)
9,CCC(C)N1C(=S)SC(C)(C)C1N(O)C(=O)NC1CCCCC1 (stereo not drawn),16.9% [at 12.3 µM] (inactive)
10,O=C(c1ccc(C(F)(F)F)cc1)N1CCC(=O)N([C@H](COCc2ccccc2)Cc2ccccc2)CC1,-5.07% [at 12.3 µM] (inactive)
11,CCOc1cc(/C=N/NC(=O)OC)ccc1OCCSc1ccc(Cl)cc1,4.12% [at 12.3 µM] (inactive)
12,Cc1noc(C)c1S(=O)(=O)Nc1ccc2c(c1)CC(=O)N([C@@H](C)CO)C[C@H](C)[C@@H](CN(C)S(=O)(=O)c1cn(C)cn1)O2,-11.7% (inactive)
13,COC(C(=O)Nc1ccc(S(=O)(=O)Nc2ccc(C)c(C)c2)cc1)c1ccccc1 (stereo not drawn),-13.7% [at 12.3 µM] (inactive)
14,C[C@@H]1CN([C@H](C)CO)S(=O)(=O)c2ccc(-c3ccccc3)cc2O[C@H]1CN(C)C(=O)C1CCC1,19.5% (inactive)
15,C=CC1=CCN(S(=O)(=O)C(C)(C)C)[C@@H]1CCO,21.3% [at 12.3 µM] (inactive)
16,C[C@@H]1CN([C@@H](C)CO)C(=O)Cc2cc(NS(C)(=O)=O)ccc2O[C@H]1CN(C)S(=O)(=O)c1ccc(F)cc1,-0.637% (inactive)
17,CSCCC(NC(=O)c1ccccc1)C(=O)N1CCN(Cc2ccc(Cl)cc2)CC1 (stereo not drawn),11.5% [at 12.3 µM] (inactive)
18,CCNC(=O)Nc1ccc2c(c1)C(=O)N(C)[C@H]1CC[C@@H](CC(=O)N[C@@H](C)c3ccccc3)O[C@H]1CO2,0.456% (inactive)
19,O=C(Cc1ncc(C(F)(F)F)cc1Cl)Nc1cccc(Br)c1,-3.53% [at 12.3 µM] (inactive)
20,CCOC(=O)C1C(C)C(C(C)(C)C)N(S(=O)(=O)c2ccc(C)cc2)C1c1ccccc1 (stereo not drawn),77.2% [at 12.3 µM] (active)
21,COc1ccc([C@@H]2[C@@H]3C(=O)N(C(C)(C)C)C(=O)[C@@H]3[C@]3(Cc4ccccc4)C(=O)N(c4cccc(Br)c4)C(=O)N23)cc1,33.2% [at 12.3 µM] (inactive)

row,SMILES,inhibition
1,Cc1noc(C)c1S(=O)(=O)Nc1ccc2c(c1)C(=O)N([C@H](C)CO)C[C@@H](C)[C@@H](CN(C)S(=O)(=O)c1ccc(Cl)cc1)O2,-6.25% (inactive)
2,COC(=O)[C@@]12CCCN1[C@H](c1ccc(-c3ccc(F)cc3)c(OC)c1)[C@H]1C(=O)N(C)C(=O)[C@H]12,71.6% [at 12.3 µM] (active)
3,CC(C)OC(=O)c1sc2nc3c(cc2c1N)C(=O)CCC3,-187% [at 12.3 µM] (inactive)
4,C[C@@H]1CCCCO[C@@H](CN(C)C(=O)Nc2cccc3ccccc23)[C@H](C)CN([C@H](C)CO)C(=O)c2cc(NS(C)(=O)=O)ccc2O1,-3.83% (inactive)
5,C[C@@H]1CN([C@@H](C)CO)C(=O)c2cc(NC(=O)C3CCCCC3)ccc2O[C@@H](C)CCCCO[C@H]1CN(C)C(=O)Nc1ccc2c(c1)OCO2,-19.1% (inactive)
6,C[C@H](CO)N1C[C@H](C)[C@@H](CN(C)S(=O)(=O)c2cccs2)OCc2ccccc2-c2ccccc2C1=O,3.13% (inactive)
7,COc1ccc(C(=O)Nc2nc(-c3ccc(S(=O)(=O)N4CCOCC4)cc3)cs2)cc1,93.5% [at 12.3 µM] (active)
8,CCC(C(=O)NC(C)(C)C)n1c(-c2ccccc2)nc2ccccc21 (stereo not drawn),-10.4% [at 12.3 µM] (inactive)
9,C[C@@H]1CN([C@H](C)CO)C(=O)c2cc(C#CC3(O)CCCC3)cnc2O[C@H]1CN(C)C(=O)C1CCC1,1.03% (inactive)
10,CCN(C[C@H]1N[C@@](Cc2ccccc2)(C(=O)OC)[C@H]2C(=O)N(Cc3ccccc3)C(=O)[C@@H]12)C(=O)c1ccc(C)cc1,-47.2% [at 12.3 µM] (inactive)
11,COc1ccc(NC(=O)Nc2ccc3c(c2)CC(=O)N([C@H](C)CO)C[C@H](C)[C@H](CN(C)S(=O)(=O)c2ccc(OC)cc2)O3)cc1,42.7% (inactive)
12,CCCC#Cc1ccc([C@@H]2[C@@H](C#N)N(C(=O)C3CC3)[C@H]2CO)cc1,-1.11% (inactive)
13,Cc1ccc(S(=O)(=O)Nc2ccc3c(c2)C(=O)N([C@H](C)CO)C[C@@H](C)[C@@H](CN(C)S(C)(=O)=O)OCCCC[C@@H](C)O3)cc1,-1.67% (inactive)
14,Cc1ccccc1S(=O)(=O)NCC[C@@H]1CC[C@H](NC(=O)C2CC2)[C@@H](CO)O1,0.439% (inactive)
15,COCCNC(=O)CSc1nc2sccc2c(=O)n1-c1ccccc1,-8.5% [at 12.3 µM] (inactive)
16,COc1ccccc1NC(=O)CSc1nnc(-c2ccoc2C)n1CCc1ccccc1,62.4% [at 12.3 µM] (active)
17,CCCNC(=O)N1C[C@@H](O)COC[C@@H]2O[C@H](CC(=O)N3CCN(C)CC3)CC[C@H]21,-4.93% (inactive)
18,Cc1nn(Cc2ccc(F)cc2)c(C)c1NC(=O)c1cccnc1Cl,0.276% [at 12.3 µM] (inactive)
19,O=C(N[C@H]1CC[C@@H](CCNS(=O)(=O)c2cccc(Cl)c2)O[C@@H]1CO)c1ccccc1,12.1% (inactive)
20,C[C@@H]1CN([C@@H](C)CO)C(=O)c2cccc(NS(=O)(=O)c3ccc(Cl)cc3)c2O[C@@H]1CN(C)Cc1ccccc1,-7.04% (inactive)
21,C[C@H](CO)N1C[C@H](C)[C@H](CN(C)C(=O)Nc2ccc(F)cc2)Oc2c(NC(=O)c3cnccn3)cccc2C1=O,30.7% (inactive)
